# According to PubChem BioAssay AID651949 (Broad Institute, 2012):
# Results with a measured potency or affinity are listed apart. Active and inactive are the calls of the source.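 How the source made its calls: active means compounds lowering cell ATP signal whose fitted half-maximal concentration is at most twice the top tested dose; inconclusive means flat curve with 30 to 70% signal loss, or poor fit; inactive means the rest.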
# Assay: HEK293T cell cytotoxicity, dose response, cytotoxicity control, CellTiter-Glo luminescence, dry powder, set 6 (AID 651949)
# Settings: HEK293T viability, CellTiter-Glo ATP luminescence, 48 h; series mostly up to 26 µM
row,SMILES,outcome
1,CC(C)c1nnc(SCc2ccccc2)o1,inactive
2,Clc1ccccc1CSc1nnc(-c2ccccc2)o1,inactive
3,COCCOCCSc1nnc(-c2ccccc2)o1,inactive
4,c1ccc(-c2nnc(SC(c3ccccc3)c3ccccc3)o2)cc1,inactive
5,c1ccc(Cn2cc(CSc3nnc(C4CCCC4)o3)nn2)cc1,inactive
6,c1ccc(CSc2nnc(-c3cccs3)o2)cc1,inactive
7,c1ccc(CSc2nnc(-c3ccccc3)s2)cc1,inactive
8,COc1cccc(CSc2nnc(-c3ccccc3)o2)c1,inactive
9,Clc1ccc(-c2nnc(SCc3ccccn3)o2)cc1,inactive
10,c1ccc(-c2nnc(SCCN3CCN(c4ccccc4)CC3)o2)cc1,inactive
11,FC(F)(F)Oc1ccccc1CSc1nnc(-c2ccccc2)o1,inactive
12,c1ccc(CSc2nnc(-c3cccnc3)o2)nc1,inactive
13,c1ccc(CSc2nnc(-c3cscn3)o2)cc1,inactive
14,FC(F)(F)c1cccc(CSc2nnc(-c3ccccc3)o2)c1,inactive
15,Cc1ccccc1CSc1nnc(-c2ccccc2)o1,inactive
